The source of these data is PubChem BioAssay.

The structures appear in SMILES notation. Active and inactive are the calls of the source. Unless noted, no rule for the calls is given here.

Test [1] has as its system Wnt5a (protein binding on small-molecule microarray). Kind of test: Wnt5a binders on small-molecule microarray, primary screen, biophysical, 635/667 nm fluorescence (AID 1142).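 Also: fluorescence read at 667 nm with signal to noise per printed feature.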 Particulars: 635 nm fluorescence, higher = more signal.
The nature of test [2]: cell viability in Huh7 cells, primary screen, cytotoxicity control for HCV replication inhibitor project, CellTiter-Glo luminescence, basal, 48 h (AID 1143).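 Also: Huh7 hepatoma cells carrying a hepatitis C replication reporter with no stimulus; test concentration not given here.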 As to conditions: Huh7 HCV replicon, higher = more signal, called active from +8 up or from −8 down. Background: ATP-based viability assays read luminescence as a measure of living cells.
Test [3] can be described thus: P. aeruginosa biofilm formation inhibitors, primary screen, PAO1 strain, BacTiter-Glo luminescence, LB-PBS (AID 1144). As to conditions: 12 h, higher = more signal.
The nature of test [4]: CREB reporter modulators without forskolin, primary screen, cell-based, PC12, CRE-LacZ reporter, unstimulated (AID 1145). Particulars: no forskolin, luminescence, 4.5 h, higher = more signal, called active from +8 up or from −8 down.
The nature of test [5]: CREB reporter modulators under forskolin, primary screen, cell-based, PC12, CRE-LacZ reporter, forskolin-stimulated (AID 1146).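 Also: PC12 cells with 6xCRE LacZ reporter stimulated by forskolin 10 µM; beta-galactosidase reporter signal reflecting CREB driven transcription.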 Particulars: luminescence, 4.5 h, higher = more signal, called active from +8 up or from −8 down.
For test [6], the target named is Streptavidin (Streptomyces avidinii) (UniProt P22629). Kind of test: streptavidin binders on small-molecule microarray, primary screen, artefact control for SMM compound annotation, biophysical, 635/667 nm fluorescence (AID 1147).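 Also: signal reflects streptavidin binding to arrayed compounds as a control protein.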 Particulars: streptavidin binding, higher = more signal.
Streptavidin (Streptomyces avidinii), sequence (P22629 whole entry, looked up): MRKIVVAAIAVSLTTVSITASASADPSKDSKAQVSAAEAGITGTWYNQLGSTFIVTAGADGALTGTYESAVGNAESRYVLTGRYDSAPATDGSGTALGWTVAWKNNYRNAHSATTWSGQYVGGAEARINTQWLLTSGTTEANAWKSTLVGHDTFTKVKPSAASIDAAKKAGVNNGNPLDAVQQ
Test [7] can be described thus: small-molecule binders of probe aInhba, primary screen, biochemical, small-molecule microarray, 635/667 nm fluorescence (AID 1148).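 Also: score merges 667nm spot fluorescence with signal-to-noise for antibody binding to printed compounds.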 Particulars: higher = more signal.
Test [8] deals with Torsin-1A (Homo sapiens) (UniProt O14656). Kind of test: torsin A binders from cell lysate, primary screen, small-molecule microarray, wild-type, 635/667 nm (AID 1149). Particulars: COS7 hTOR1A-WT lysate, 635 nm fluorescence, higher = more signal.
Torsin-1A (Homo sapiens), sequence (O14656 whole entry, looked up): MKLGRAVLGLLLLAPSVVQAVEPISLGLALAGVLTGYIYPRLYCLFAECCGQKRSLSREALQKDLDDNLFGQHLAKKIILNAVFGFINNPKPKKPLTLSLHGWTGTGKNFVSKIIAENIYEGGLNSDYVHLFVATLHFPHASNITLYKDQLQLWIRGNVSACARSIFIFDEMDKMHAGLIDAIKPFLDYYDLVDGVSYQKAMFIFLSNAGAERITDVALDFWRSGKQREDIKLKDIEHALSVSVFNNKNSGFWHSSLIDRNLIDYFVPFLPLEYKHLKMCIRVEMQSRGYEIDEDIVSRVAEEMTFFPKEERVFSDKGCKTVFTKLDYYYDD
The target is the same in test [9]. Kind of test: small-molecule binders of mutant TOR1A in lysate, primary screen, cell lysate, small-molecule microarray, COS7 lysate, 635/667 nm fluorescence (AID 1150).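 Also: score pools 667 nm emission and signal to noise measuring lysate protein binding.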 Particulars: COS7 hTOR1A mutant lysate, 635 nm fluorescence, higher = more signal.
The subject of test [10] is Sonic hedgehog protein (Shh). Kind of test: small-molecule binders of Shh protein, primary screen, biochemical, small-molecule microarray, 635/667 nm fluorescence (AID 1151).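 Also: Shh protein binding to compounds spotted on small-molecule microarray slides; score combines spot fluorescence intensity with signal-to-noise across triplicate slides.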 As to conditions: small-molecule microarray binding, 635 nm fluorescence; higher = more signal.
Test [11] in a line: E. coli DRC41 culture turbidity changes, primary screen, E. coli filamentation inducer project, strain DRC41, OD650, 48 h (AID 1152).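 Also: E. coli MC1000 strain DRC41 lacking acrAB efflux pump and sulA.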 Particulars: E. coli DRC41 (acrAB sulA), higher = more signal, called active from +8 up or from −8 down.
A short description of test [12]: small-molecule binders of probe aLefty1, primary screen, biochemical, small-molecule microarray, 635/667 nm fluorescence (AID 1153).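 Also: score merges spot fluorescence with signal-to-noise ratio from the scanned slide images.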 As to conditions: higher = more signal.
Test [13] in a line: PSAC antagonists in infected red cells, primary screen, cell-based, P. falciparum Indochina, OD700, 1 h (AID 1154). As to conditions: P. falciparum Indochina infected RBC osmotic lysis, higher = more signal, called active from +8 up or from −8 down.
Test [14] is described as follows: PSAC antagonists in infected red cells, primary screen, cell-based, P. falciparum Indochina, OD700, 2 h (AID 1155).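 Also: lysis reports solute entry through the parasite surface anion channel PSAC; channel blockers reduce lysis of infected cells.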 As to conditions: P. falciparum Indochina infected erythrocytes, osmotic lysis OD700; higher = more signal, called active from +8 up or from −8 down.
Test [15] can be described thus: osmotic lysis modulators in infected erythrocytes, primary screen, PSAC antagonist project, cell-based, P. falciparum Indochina, OD700, 3 h (AID 1156). As to conditions: higher = more signal, called active from +8 up or from −8 down.
A short description of test [16]: PSAC antagonists in infected red cells, primary screen, cell-based, P. falciparum Indochina, OD700, 18 h (AID 1157). As to conditions: P. falciparum Indochina infected erythrocytes, osmotic lysis OD700, 18 h; higher = more signal, called active from +8 up or from −8 down.
Test [17] is described as follows: modulators of S6 phosphorylation in cells, primary screen, cell-based, A549, cytoblot, luminescence, serum-stimulated (AID 1158).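 Also: serum-stimulated A549 lung adenocarcinoma cells; signal is phosphorylated S6 detected by cytoblot immunostaining with HRP secondary.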 Particulars: A549 phospho-S6 cytoblot, 5 h, higher = more signal.
For test [18], the target named is NADPH oxidase 2 (Homo sapiens) (UniProt P04839). Kind of test: NOX2-dependent H2O2 signal modulators, primary screen, NOX inhibitor project, cell-based, HEK293-NOX2, PMA-stimulated, Amplex Red fluorescence (AID 1159). Also: test concentration not given here. As to conditions: 45 min, higher = more signal, called active from +8 up or from −8 down.
NADPH oxidase 2 (Homo sapiens), sequence (P04839 whole entry, looked up): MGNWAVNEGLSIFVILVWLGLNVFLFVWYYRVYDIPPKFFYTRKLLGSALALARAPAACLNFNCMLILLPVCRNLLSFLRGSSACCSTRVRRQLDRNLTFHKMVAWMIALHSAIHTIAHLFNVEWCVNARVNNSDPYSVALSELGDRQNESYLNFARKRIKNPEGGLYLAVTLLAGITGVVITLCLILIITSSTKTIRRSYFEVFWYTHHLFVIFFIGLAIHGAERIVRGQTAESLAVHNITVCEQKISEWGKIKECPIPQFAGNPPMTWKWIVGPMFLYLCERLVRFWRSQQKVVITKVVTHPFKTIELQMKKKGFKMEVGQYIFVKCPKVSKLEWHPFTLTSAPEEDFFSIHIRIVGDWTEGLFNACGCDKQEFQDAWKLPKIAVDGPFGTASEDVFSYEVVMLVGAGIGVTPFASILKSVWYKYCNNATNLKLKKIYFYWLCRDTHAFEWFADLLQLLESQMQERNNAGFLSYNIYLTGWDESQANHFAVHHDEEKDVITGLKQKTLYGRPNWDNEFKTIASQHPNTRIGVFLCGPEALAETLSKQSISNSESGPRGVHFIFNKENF
The target in test [19] is NADPH oxidase 4 (Homo sapiens) (UniProt Q9NPH5). Kind of test: NOX4-dependent H2O2 signal modulators, primary screen, NOX inhibitor project, cell-based, HEK293-NOX4, tetracycline-induced, Amplex Red fluorescence (AID 1160). As to conditions: 45 min, higher = more signal, called active from +8 up or from −8 down.
NADPH oxidase 4 (Homo sapiens), sequence (Q9NPH5 whole entry, looked up): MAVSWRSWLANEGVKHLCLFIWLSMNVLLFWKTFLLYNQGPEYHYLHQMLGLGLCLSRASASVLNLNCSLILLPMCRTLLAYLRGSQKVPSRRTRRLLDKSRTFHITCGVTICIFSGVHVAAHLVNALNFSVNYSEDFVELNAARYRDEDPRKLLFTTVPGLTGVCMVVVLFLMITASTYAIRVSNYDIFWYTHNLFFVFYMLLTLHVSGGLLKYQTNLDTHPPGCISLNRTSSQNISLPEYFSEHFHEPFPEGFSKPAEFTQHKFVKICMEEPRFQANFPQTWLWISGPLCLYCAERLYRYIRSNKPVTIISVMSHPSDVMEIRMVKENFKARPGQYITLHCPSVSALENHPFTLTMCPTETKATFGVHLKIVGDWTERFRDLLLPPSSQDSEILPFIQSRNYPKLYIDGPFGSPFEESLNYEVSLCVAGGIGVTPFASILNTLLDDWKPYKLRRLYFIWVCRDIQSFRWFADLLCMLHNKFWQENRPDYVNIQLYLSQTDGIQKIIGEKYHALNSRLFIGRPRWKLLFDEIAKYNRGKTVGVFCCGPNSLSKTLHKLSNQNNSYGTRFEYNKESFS
In test [20] the target is NADPH oxidase 5 (Homo sapiens) (UniProt Q96PH1). Kind of test: NOX5-dependent H2O2 signal modulators, primary screen, NOX inhibitor project, cell-based, HEK293-NOX5, Amplex Red fluorescence (AID 1161). As to conditions: HEK293-NOX5, ionomycin, 45 min, higher = more signal.
NADPH oxidase 5 (Homo sapiens), sequence (Q96PH1 whole entry, looked up): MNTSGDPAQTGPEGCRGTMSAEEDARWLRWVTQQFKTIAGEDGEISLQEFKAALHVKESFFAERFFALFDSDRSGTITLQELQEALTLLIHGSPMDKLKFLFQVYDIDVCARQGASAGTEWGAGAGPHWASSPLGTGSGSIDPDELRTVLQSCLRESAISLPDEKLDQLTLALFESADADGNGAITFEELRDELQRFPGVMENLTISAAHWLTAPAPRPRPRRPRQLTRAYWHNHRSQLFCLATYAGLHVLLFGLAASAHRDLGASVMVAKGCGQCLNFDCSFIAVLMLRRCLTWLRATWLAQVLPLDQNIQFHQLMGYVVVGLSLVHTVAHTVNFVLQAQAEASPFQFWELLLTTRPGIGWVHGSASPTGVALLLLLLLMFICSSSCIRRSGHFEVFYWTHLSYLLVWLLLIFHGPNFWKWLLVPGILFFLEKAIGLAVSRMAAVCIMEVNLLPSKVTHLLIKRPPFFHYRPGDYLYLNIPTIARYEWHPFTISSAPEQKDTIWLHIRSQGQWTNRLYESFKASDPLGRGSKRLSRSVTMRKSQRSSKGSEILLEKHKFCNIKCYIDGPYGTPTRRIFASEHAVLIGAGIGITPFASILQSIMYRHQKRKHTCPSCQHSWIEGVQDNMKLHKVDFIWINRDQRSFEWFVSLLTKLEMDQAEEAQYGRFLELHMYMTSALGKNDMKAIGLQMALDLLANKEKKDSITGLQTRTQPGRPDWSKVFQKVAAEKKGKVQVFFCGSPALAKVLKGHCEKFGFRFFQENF

Turning to `COCCCNC(=O)[C@@]1(C)c2ccccc2C(=O)N(Cc2ccc(OC(F)(F)F)cc2)[C@H]1c1ccc(CO)cc1`, the composite z-score in test [1] was -0.0685; in [6], -0.773; in test [7], 0.185; with Torsin-1A (Homo sapiens) [8] it was 0.13; with Torsin-1A (Homo sapiens) [9] it was -0.17; in test [10], -0.32. Moreover, the composite z-score in test [12] is -0.191. Besides, the z-score was -1.27 (inactive) in test [2]; -0.27 (inactive) in test [3]; 0.585 (inactive) in test [4]; -0.0912 (inactive) in [5]; 0.906 (inactive) in test [11]; 2.23 (inactive) in test [13]. In addition, the z-score in [14] was 0.123 (inactive); in test [15], 1.06 (inactive); in test [16], -0.0648 (inactive); in test [17], -0.459; in [18], -0.599 (inactive); in test [19], 1.18 (inactive). Further, the z-score in test [20] is 0.247.

Consider `COC(=O)[C@@H]1CC[C@H](C)[C@@H](c2ccc(C)cc2)N1C(=O)c1ccc(C=NOC(C)CN2CCCCc3nc(C)c(C)cc32)cc1` (stereo not given in full), for which the composite z-score in [1] was 0.595; in [6], 0.48; in [7], -0.0791; with Torsin-1A (Homo sapiens) [8] it was -0.269; with Torsin-1A (Homo sapiens) [9], -0.332; in [10] it was 0.328. Further, the composite z-score in test [12] is -0.0449. Also, the z-score is -3.62 (inactive) in [2]; -0.356 (inactive) in test [3]; 1.81 (inactive) in test [4]; 1 (inactive) in [5]; 0.173 (inactive) in test [11]; 1.21 (inactive) in test [13]. The z-score is 0.369 (inactive) in test [14]; 1.03 (inactive) in [15]; 0.367 (inactive) in test [16]; -0.122 in test [17]; -0.202 (inactive) in test [18]; -1.62 (inactive) in test [19]. The z-score in [20] was 0.64.

Take `O=C1C[C@@H](O)[C@@H](O)[C@@H]2[C@@H]3C(=O)N(C4CCCCC4)C(=O)[C@@H]3CC[C@H]12`: the composite z-score in [1] is 0.0832; in test [6], 0.0447; in test [7], -0.128; with Torsin-1A (Homo sapiens) [8], 0.296; with Torsin-1A (Homo sapiens) [9] it was 0.585; in test [10] it was -0.0419. The composite z-score in [12] was -0.103. Also, the z-score was 0.406 (inactive) in [2]; -0.653 (inactive) in test [3]; -0.0258 (inactive) in test [4]; -0.444 (inactive) in test [5]; -0.246 (inactive) in test [11]; 1.27 (inactive) in test [13]. Also, the z-score is 0.775 (inactive) in test [14]; -0.059 (inactive) in [15]; 0.423 (inactive) in test [16]; 0.403 in [17]; -1.6 (inactive) in test [18]; 0.386 (inactive) in [19]. Moreover, in test [20], the z-score is -0.883.

For the compound `CO[C@H]1COC(=O)[C@@H]2CCCN2C(=O)[C@@H](C)COC(=O)CC=C[C@@H]1C`, the composite z-score in test [1] was 0.055; in [6], 0.457; in test [7], -0.0136; with Torsin-1A (Homo sapiens) [8], 1.24; with Torsin-1A (Homo sapiens) [9] it was 0.219; in test [10], 2.14. In addition, in [12], the composite z-score is -0.198. Also, the z-score in test [2] is 0.321 (inactive); in test [3], -0.556 (inactive); in test [4] it was -0.892 (inactive); in test [5] it was -0.0307 (inactive); in [11] it was 0.737 (inactive); in [13], 0.464 (inactive). The z-score in test [14] is 0.279 (inactive); in test [15] it was 0.61 (inactive); in [16], 0.27 (inactive); in test [17] it was -0.552; in test [18], -0.281 (inactive); in test [19], 0.0546 (inactive). This compound showed a z-score in test [20] of -0.48.
